The results in this text go back to PubChem BioAssay AID720519 (National Center for Advancing Translational Sciences (NCATS), 2013).

Records with an inconclusive call do not appear. Entries that show only a call come without a potency. Calls of active or inactive are those of the source. Calls come from the whole dose curve; as a rule, active = well fitted activation curve with a large enough effect; inconclusive = small, poorly fitted or top-dose-only effect; inactive = flat fitted curve, though single readings scatter.
Potency is the fitted concentration of half-maximal effect.

The test in a line: qHTS for Inhibitors of Cell Surface uPA Generation: Confirmatory Assay for Cherry-picked Compounds. Conditions: cell surface uPA activity generation, qHTS confirmation; series mostly up to 115 µM. The method in brief:
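RAW 264.7 cells at 4000/well, incubated overnight, then treated with compounds. After 24 h at 37 C, viability was read by ATPlite luminescence. An increase in signal indicates blocked uPA-dependent LF entry.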
`O=C(O)CNC(=S)N(Cc1ccccc1)Cc1cccnc1`: the Potency result is “inactive”. The figure for `CC(C)C1Oc2ccccc2N(CC(=O)NC2CCCCC2)C1=O` (centres undefined) is 32.9 µM (active). Take `Clc1ccccc1N1CCN(c2ncnc3nc[nH]c23)CC1`: the Potency entry is “inactive”. As to `COCCOc1ccc(C(F)(F)F)cc1NC(=O)COC(=O)Cc1c[nH]c2ccccc12`, the Potency result is “inactive”. The entry for `O=[N+]([O-])c1cccc2c(N3CCOCC3)ccnc12` is “inactive”; for `CC(C)Cn1cnc2c1c(=O)[nH]c(=O)n2Cc1ccccc1` it is “inactive”; for `CN(/N=C/c1cc(Cl)cc(Cl)c1O)C(=S)NC(C)(C)C` it is “inactive”. As for `CCOC(=O)[C@H]1[C@H]2COc3ccc(Br)cc3[C@@H]2N2C(=O)c3c(C)cc(C)cc3NC(=O)[C@@]12C`, the Potency entry was “inactive”. The entry for `COc1ccc2c(ccn2S(=O)(=O)c2ccccc2)c1` is “inactive”; for `COC(=O)CNC(=O)COC(=O)/C=C/c1ccccc1[N+](=O)[O-]` it is “inactive”. The entry for `Cc1ccc(C)c(-c2ccc(=O)n(Cc3c(F)cccc3Cl)n2)c1` is “inactive”. The entry for `Cc1nn(-c2ccc(F)cc2)c(C)c1NS(=O)(=O)c1ccc(Cl)cc1` is “inactive”; for `Cc1ccc(NC(=O)CSc2nncn2N)cc1C` it is “inactive”. As for `C/C(=N\NC(=S)NC(C)C)c1ccc(Cl)s1`, the Potency result is “inactive”. The entry for `COc1cccc(C2CC(c3ccc(C)cc3)n3ncnc3N2)c1` (centres undefined) is “inactive”.

On to `CCCCn1c(-c2cccnc2)nc2cc3[nH]c(=O)c(C(C)C)nc3cc21`, for which the Potency result is “inactive”. Turning to `CC(C)CNC(=O)COC(=O)CCC(=O)c1cccs1`, the Potency result is “inactive”. The entry for `C=CCc1cc(S(=O)(=O)c2ccc(O)c(CC=C)c2)ccc1O` is “inactive”.

Turning to `CCc1nccn1CCC(=O)N1CCc2c([nH]c3ccccc23)C1CC(C)C` (centres undefined), the Potency entry is “inactive”. The entry for `COCc1cc(C)nc2sc(C(=O)Nc3nccs3)c(N)c12` is “inactive”; for `NC(=O)CC(NC(=O)Cc1cccc2ccccc12)c1ccc(N2CCN(c3ccccc3)CC2)c([N+](=O)[O-])c1` (centres undefined) it is “inactive”. Consider `CCN(CC)c1ccc(C=NCCc2ccc(S(N)(=O)=O)cc2)cc1`, for which the Potency entry was “inactive”. The entry for `Cc1cccc(CCNC(=O)Cc2ccc(NC3=NC4CS(=O)(=O)CC4S3)cc2)c1` (centres undefined) is “inactive”.

With `O=C(CSC1=NS(=O)(=O)c2ccccc2N1)Nc1nccs1`, the Potency result is “inactive”. Take `CSc1ccccc1OCc1cc(C(=O)NCCCn2nc(C)cc2C)no1`: the Potency entry was “inactive”.

Regarding `Cc1cc(C)cc(NC(=O)C(OC(=O)c2ccc(O)cc2)c2ccccc2)c1` (centres undefined), the Potency entry is “inactive”.

For `Cc1nn2c(=O)cc(CSc3nc4ccccc4[nH]3)nc2s1`, the Potency entry was “inactive”. The entry for `CCOc1cc(/C=N/Nc2cc(C)nc3ccc(C)cc23)ccc1O` is “inactive”; for `COCCN(CCOC)c1nc(-c2ccc(C)cc2)nc2ccccc12` it is “inactive”; for `CCOC(=O)C1=C(CN2CCN(C(=O)c3ccco3)CC2)NC(=O)NC1c1ccccc1` (centres undefined) it is “inactive”. With `CC1CCN(C2=C(NS(=O)(=O)c3ccc(Br)cc3)C(=O)c3ccccc3C2=O)CC1`, the Potency entry is “inactive”. For the molecule `COc1ccccc1N1CCN(CC(=O)c2c(C)[nH]c3ccccc23)CC1`, the Potency entry is “inactive”. As for `C[C@H](O)[C@@H]1C(=O)N2CCc3ccc(-c4cccc(F)c4)cc3[C@@H]2C[C@@H]1N(C)C(=O)C(C)(C)C`, the Potency entry was “inactive”.

Regarding `O=C(NCc1ccco1)/C(=C\c1cccs1)NC(=O)c1ccccc1`, the Potency entry was “inactive”. The entry for `O=C(COc1ccccc1F)NCC(c1ccc(F)cc1)N1CCOCC1` (centres undefined) is “inactive”; for `CCCOc1ccc(S(=O)(=O)NNC(=O)c2cc3ccccc3o2)cc1` it is “inactive”; for `Clc1ccc(C2=NN=C3COc4ccccc4N3C2)cc1` it is “inactive”. The entry for `COCCn1c(SCC(=O)Nc2ccc(F)cc2)nc2ccccc2c1=O` is “inactive”; for `C[C@]12CCC(O)CC1CCC1C2CC[C@]2(C)C(c3cc(C(F)(F)F)n[nH]3)CCC12` (some centres undefined) it is “inactive”.
